According to PubChem BioAssay (NCI):
This is part of a sample that, as a whole, favours compounds with a hit. Of some 79,000 tested, about 15% had one in any assay. Unmarked numbers belong to inactive results. Activity calls are given as the source filed them. No stated cut-off is given here; in the data, active means growth inhibition above about 70%; inactive means the rest.

Key:
[1] = NCI Yeast Anticancer Drug Screen. Data for the rad50 strain (AID 155);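 further: 0% = growth of vehicle-only cultures of the same strain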; conditions: S. cerevisiae rad50 strain growth inhibition, hits give high values
In short: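 Cells are treated with compound, grown, and their growth is then scored against vehicle-only cultures of the same repair-deficient yeast strain.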

[2] = NCI Yeast Anticancer Drug Screen. Data for the mec2-1 strain (AID 157); conditions: S. cerevisiae mec2-1 strain, hits give high values
In short: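 Vehicle-treated cultures served as reference for growth inhibition of compound-exposed mec2-1 yeast.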

[3] = NCI Yeast Anticancer Drug Screen. Data for the sgs1 mgt1 strain (AID 161);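 further: 0% = growth of cultures given vehicle only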; conditions: S. cerevisiae sgs1 mgt1 strain, hits give high values
In short: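 Read-out: growth inhibition vs vehicle controls. Cells: mutant yeast strain deficient in DNA damage repair.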

[4] = NCI Yeast Anticancer Drug Screen. Data for the cln2 rad14 strain (AID 165);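 further: 0% = growth equal to vehicle treated cultures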; conditions: S. cerevisiae cln2 rad14 strain, hits give high values
In short: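 Each compound was tested on cln2 rad14 yeast. Inhibition of growth was calculated against vehicle-exposed controls.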

[5] = NCI Yeast Anticancer Drug Screen. Data for the bub3 strain (AID 167); conditions: S. cerevisiae bub3 mutant strain, hits give high values
In short: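 Part of a panel of yeast mutants defective in DNA damage repair or cell cycle regulation. Each strain is grown with compound, and inhibition is calculated relative to solvent-treated cultures.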

[6] = NCI Yeast Anticancer Drug Screen. Data for the mlh1 rad18 strain (AID 175); conditions: S. cerevisiae mlh1 rad18 strain growth inhibition, hits give high values
In short: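 Vehicle-treated cultures served as the reference for growth inhibition in a yeast strain carrying DNA damage repair alterations exposed to each compound.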

[7] = at 5.0 µM (retest, dose inferred, filed as 0.5)
[8] = at 50.0 µM (retest, dose inferred, filed as 5.0)

| SMILES | growth inhibition [1, 7] | growth inhibition [1, 8] | growth inhibition ([1]; at 50.0 µM) | growth inhibition [2, 7] | growth inhibition [2, 8] | growth inhibition ([2]; at 50.0 µM) | growth inhibition [3, 7] | growth inhibition [3, 8] | growth inhibition ([3]; at 50.0 µM) | growth inhibition [4, 7] | growth inhibition [4, 8] | growth inhibition ([4]; at 50.0 µM) | growth inhibition [5, 7] | growth inhibition [5, 8] | growth inhibition ([5]; at 50.0 µM) | growth inhibition [6, 7] | growth inhibition [6, 8] | growth inhibition ([6]; at 50.0 µM) |
| --- | --- | --- | --- | --- | --- | --- | --- | --- | --- | --- | --- | --- | --- | --- | --- | --- | --- | --- |
| CC(=O)NC1C(O[C@H]2CC[C@@]3(C)C(CC[C@]4(C)C3CC=C3C5CC(C)(C)CC[C@]5(C(=O)O)CCC34C)C2(C)C)OC(CO)C(O)C1O (stereo not given in full) | 42% | 98% (active) | 91% (active) | 69% | 99% (active) | 92.8% (active) | 44% | 99% (active) | 90.2% (active) | 74% (active) | 99% (active) | 91% (active) | 77% (active) | 98% (active) | 91.2% (active) | 48% | 99% (active) | 90% (active) |
| COC(=O)C1=C(C(=O)OC)C2(OC(C)=O)c3ccccc3-c3ccccc3C12 (stereo not given) | 72% (active) | 98% (active) | 90.2% (active) | 92% (active) | 99% (active) | 93.5% (active) | 43% | 98% (active) | 91.6% (active) | 86% (active) | 99% (active) | 89.6% (active) | 92% (active) | 98% (active) | 90.2% (active) | 73% (active) | 99% (active) | 91.2% (active) |
| C[C@]12C/C(=C/O)C(=O)C(O)=C1CC[C@@H]1C2CC[C@@]2(C)C1CC[C@@H]2O (stereo not given in full) | 6% | 56% | 78.9% (active) | 5% | 33% | 59.4% | 4% | 70% (active) | 52.2% | 6% | 52% | 62.2% | -39% | 81% (active) | 79.4% (active) | 8% | 74% (active) | 89.2% (active) |
| CC/C(=C/c1ccc(OC)cc1OC)[N+](=O)[O-] | 66% | 99% (active) | 99.4% (active) | 48% | 100% (active) | 99.7% (active) | 51% | 98% (active) | 99% (active) | 22% | 99% (active) | 99.3% (active) | 44% | 99% (active) | 99.5% (active) | 39% | 99% (active) | 99.2% (active) |
| O=C(CBr)OC1CCCCC1 | 73% (active) | 97% (active) | 91% (active) | 41% | 98% (active) | 69.4% | 55% | 98% (active) | 87.4% (active) | 24% | 80% (active) | 10.9% | 60% | 97% (active) | 75.8% (active) | 69% | 98% (active) | 90.4% (active) |
| C=C1C(=O)O[C@@H]2C[C@@H](C)[C@@H]3C=CC(=O)[C@@]3(C)[C@@H](O)[C@H]12 | 16% | 16% | 9.25% | 2% | 19% | 17.4% | 3% | 31% | 27.5% | 11% | 14% | 22.1% | -18% | 3% | 22.9% | 11% | 27% | 32.2% |
| CC(=O)c1ccccc1O.CO.CO.[Cl][Ta][Cl] | 1% | 1% | -13% | 15% | -7% | -5.75% | -14% | 0% | -9.65% | -7% | -6% | 33.9% | -1% | -5% | 3.45% | -6% | 1% | -10.2% |
| O=[C-]c1ccccc1[C-]=O.[Pd+2].c1ccc([PH+](c2ccccc2)c2ccccc2)cc1.c1ccc([PH+](c2ccccc2)c2ccccc2)cc1 | 11% | 44% | 34.6% | 7% | 54% | 35% | 23% | 69% | 84.5% (active) | 5% | 40% | -0.7% | 4% | 97% (active) | 14.7% | 14% | 80% (active) | 60.9% |
| O=C1C=C(Cl)C(=O)C(Cl)=C1 | 15% | 99% (active) | 99.4% (active) | 23% | 99% (active) | 99.3% (active) | 7% | 99% (active) | 99.5% (active) | 0% | 95% (active) | 91.5% (active) | 10% | 99% (active) | 99.3% (active) | 20% | 99% (active) | 99.4% (active) |
| CC[S+](C)c1ccc(-c2c3nc(c(-c4ccc([S+](C)CC)cc4)c4ccc([nH]4)c(-c4ccc([S+](C)CC)cc4)c4nc(c(-c5ccc([S+](C)CC)cc5)c5ccc2[nH]5)C=C4)C=C3)cc1 (stereo not given) | 95% (active) | 95% (active) | 86.8% (active) | 98% (active) | 97% (active) | 90.7% (active) | 73% (active) | 97% (active) | 91.8% (active) | 56% | 96% (active) | 89.5% (active) | 94% (active) | 96% (active) | 89% (active) | 96% (active) | 95% (active) | 88.5% (active) |
